Vaccinia mCherry: vaccinia inhibition (mCherry reporter). Potency, µM (titrated, usually from 36.5 µM), for inactives: at the top dose activity change, negative = inhibition, actives largely listed as inhibitors. Vaccinia virus mCherry reporter infection, fluorescence. 310,000 compounds, 0.63% hits; calls by dose curve; tested in A549 cells; note: nearly all actives have a fitted effect of over 35% in size
Vaccinia Venus: inhibitors of vaccinia virus (Venus reporter); AID 720580; Vaccinia virus Venus reporter expression, fluorescence; 330,000 compounds, 0.46% hits; Potency, µM (highest dose often 36.5 µM), without a hit: top-dose activity change, negative = inhibition, actives largely listed as inhibitors; calls by dose curve; tested in A549 cells; note: nearly all actives have a fitted effect of over 30% in size
Marburg entry inh: Marburg virus entry inhibition; Marburg virus pseudotyped entry inhibition, cell reporter; Potency, µM (doses to about 37.8 µM), inactives show top-dose activity change, negative = inhibition, hits mostly inhibitors; 300,000 compounds, 1.8% hits; calls by dose curve; tested in HEK293 cells
Lassa entry inh: blocks Lassa virus binding to or entry into cells | Potency, µM (titrated, usually from 37.9 µM), inactives show at the highest dose activity change, negative = inhibition, usual class: inhibitors | 300,000 compounds, 1.2% hits | Lassa virus pseudotype entry inhibition, cell reporter; calls by dose curve; tested in HEK293 cells; note: nearly all actives have a fitted effect of over 50% in size
FMDV antiviral: antivirals against foot and mouth disease virus; Potency, µM (doses to about 57.9 µM), without a hit: at the highest dose activity change, negative = inhibition, actives largely listed as inhibitors; FMDV antiviral cell-based qHTS; 410,000 compounds, 1.2% hits; AID 1159524; calls by dose curve; tested in HEK293T cells; note: read-out not given here; nearly all actives have a fitted effect of over 45% in size
* hit, by the source's call; i = inactive; ? = inconclusive; nt = not tested or not shown; ! = repeats disagree; [ ] = another dose, or the depositor's remark. A selection: hits, their analogues and other compounds. The true share with any hit is near 3.2%. % is set by controls: 0 for no effect and ±100 for the full control effect; potency is the fitted concentration of half-maximal effect.

SMILES | Vaccinia mCherry | Vaccinia Venus | Marburg entry inh | Lassa entry inh | FMDV antiviral
CCCCCCCCSc1nnc(/N=C/N(C)C)s1 | -23.9%[7.34 µM] | -15.5%[7.34 µM] | -11.9%[46.1 µM] | -5.5% | -8.3%
CCCCc1c(-c2ccc(F)cc2F)ncn1CCc1ccccc1OC | ? | -29.2% | nt | nt | -18.2%
O=C(Nc1ccccn1)C1CCN(S(=O)(=O)c2ccc3ccccc3c2)CC1 | -10.1% | -10.0% | -4.2%[46.1 µM] | 5.8% | -18.4%
O=C(C(=Cc1ccccc1)CN1CCCCC1)c1ccccc1 | -27.0% | ? | ? | 3.55µM* | 3.55µM*
CC(=O)Nc1ccc(S(=O)(=O)Nc2cccc(-c3ccc(N4CCCCCC4)nn3)c2)cc1 | -13.8% | -1.6% | nt | -23.9%[46.1 µM] | 50.0%
O=C(NN=C1CCCCCCCCCCC1)c1cccnc1 | nt | nt | nt | nt | -8.8%
COc1ccc(CC(=O)NCc2ccc3c(c2)cc(C)n3C)cc1OC | i | -11.2% | nt | nt | ?
COc1ccc(N2CCN(c3nc4c(c(=O)n(C)c(=O)n4C)n3Cc3ccccc3)CC2)cc1 | -15.1%[1.46 µM] | ? | 10µM* | 8.91µM* | -27.5%
S=C(NCCCN1CCOCC1)NCCCN1CCOCC1 | -6.6% | -7.3% | -14.6% | -13.6% | -17.4%
COc1cccc(N2CCN(C(=O)C3CCC(CNS(=O)(=O)c4ccc(Br)s4)CC3)CC2)c1 (stereo not given) | -29.2% | -19.7% | -23.6%[46.1 µM] | -0.2%[46.1 µM] | 17.8µM*
CCN(c1ncnc2c1cnn2-c1cccc(Cl)c1)C1CCCCC1 | -8.4% | -0.4% | nt | ? | -23.9%
COc1ccccc1N(C)C | i | -13.1% | nt | nt | nt
CN(C)c1ccc(/C=C\C=C/c2ccnc3ccccc23)cc1 | 50.6% | 17.7% | nt | nt | nt
Cc1ccc(NC(=O)c2ccc(F)c(S(=O)(=O)NCCc3ccccc3)c2)cc1F | ? | -26.1% | nt | ? | 2.5%
C[C@@H]1CN([C@H](C)CO)C(=O)c2cc(NS(=O)(=O)c3ccc(F)cc3)ccc2O[C@@H]1CN(C)Cc1ccc(Cl)c(Cl)c1 | ? | 10µM* | nt | nt | ?
O=C(/C=C/Nc1ccccc1)c1ccccc1 | nt | -6.8% | ? | ? | -30.3%
Cc1ccc(NC(=O)COc2cccc(C)c2C)cc1S(=O)(=O)N1CCCCCC1 | i | -5.0% | ? | 11.2µM* | ?
COc1ccccc1C(=O)NC(C)c1cccc2ccccc12 (stereo not given) | i | -16.1% | ? | -16.9% | 0.0%
O=C(Nc1cccc(S(=O)(=O)N2CCCC2)c1)c1ccc2c(=O)n3c(nc2c1)CCCCC3 | ? | ? | ? | 20.6µM* | 12.6µM*
CCCCCCCCCCCCCCC[C@@H](O)[C@H](CO)NC(C)=O | -15.8%[3.33 µM] | -13.1%[3.33 µM] | nt | nt | -10.1%[6.7 µM]
Cc1nc(NCCc2ccc(S(N)(=O)=O)cc2)c2c(C)c(C)sc2n1 | ? | ? | ? | ? | 22.4µM*
O=C(NCc1ccc(N2CCCC2=O)cc1)c1cc(COc2c(F)cccc2F)on1 | ? | -12.8% | -9.7% | -29.0% | 19.4%
C=CCN1C(=O)/C(=C/c2ccc(Br)s2)C(=O)NC1=S | nt | nt | nt | nt | 31.6µM*
COC(=O)c1ccccc1NC(=O)CSc1nnnn1-c1ccc(C)cc1C | i | -11.3% | -23.9% | ? | 31.6µM*
CCCN(CCC)C(=O)CSc1nc2n[nH]c(C)c2c(=N)n1-c1ccc(OC)cc1 | nt | ? | ? | ? | 22.4µM*
SMILES | Vaccinia mCherry | Vaccinia Venus | Marburg entry inh | Lassa entry inh | FMDV antiviral
O=C(N/N=C/c1cc2ccccc2nc1Cl)[C@H]1C[C@@H]1c1ccccc1 | i | -15.1% | ? | 0.366µM* | -20.0%
COc1ccc(N2CC(NC(=O)/C=C\c3ccc4c(c3)OCO4)CC2=O)cc1 (stereo not given) | -10.3% | -8.9% | nt | 2.3%[46.1 µM] | -19.8%
O=C1NC(=O)N(c2ccc3c(c2)OCO3)C(=O)/C1=C/c1cccs1 | i | 20.1% | ? | ? | 28.2µM*
COC(=O)CSc1nc(N)c(C#N)c(-c2ccc(O)cc2)c1C#N | nt | nt | 3.9% | nt | 3.98µM*
C#CCN1C(=O)[C@]2(OCCC=C[C@@H]2C)c2cc(OC)ccc21 | nt | nt | 9.1%[14.2 µM] | nt | nt
Cc1cnc(-n2ncc(C(=O)N[C@H]3CCCCNC3=O)c2C2CC2)nc1-c1cccs1 | -11.2% | -5.1% | nt | nt | -8.4%
CC(=O)CCc1oc2ccc(C)cc2c1-c1ccccc1 | -13.9% | -11.9% | 0.9% | 3.98µM* | -18.3%
CCOC(=O)N1CCN(Cc2nc(N)nc(Nc3ccc(Oc4ccccc4)cc3)n2)CC1 | nt | ? | ? | ? | 31.6µM*
COc1ccc(/C=N/NC(=O)c2cc3c(OC)ccc(OC)c3[nH]2)cc1O | 7.08µM* | ? | ? | ? | -0.9%
COc1cc(N2C(=O)C=CC2=O)c(OC)cc1Cl | -1.4% | -22.2% | ? | ? | 35.5µM*
CC(=O)Nc1nc2[nH]ccc2c(=O)[nH]1 | i | 1.0% | nt | nt | 0.0%
COc1cc(N/C(N)=N/c2nc(C)cc(C)n2)c(OC)cc1Cl | nt | nt | 9.2µM* | -23.3% | ?
Cc1cc(C)nc(/N=C(\N)Nc2ccc(C(C)C)cc2)n1 | -16.5%[7.34 µM] | -17.4%[7.34 µM] | 10µM* | ? | 14.1µM*
CSc1ccc(/C=C2\C=C(C(O)c3ccc(SC)cc3)c3ccccc32)cc1 (stereo not given) | -12.6% | ? | nt | nt | nt
COc1cc(-c2coc3c(C(=O)NCc4ccc(OC)c(OC)c4)cccc23)ccc1O | 15.8µM* | ? | nt | nt | 17.8µM*
Cc1ccc(C(C)C)cc1OCC(=O)Nc1nnc(C2CC2)s1 | 2µM* | 13.9% | ? | ? | -13.5%
CN(C)CC(C(=O)Cc1ccccc1)c1ccccc1 (stereo not given) | -22.9% | ? | ? | -0.8%[46.1 µM] | 28.2µM*
COc1ccc(-n2nc3c(N4CCCC(C(=O)NCc5ccccc5C)C4)nnc(C)c3c2C)cc1 (stereo not given) | ? | ? | nt | 6.31µM* | -25.9%
CCOC(=O)C1CCCN(C(=O)Cn2ncc3c(C)n(Cc4ccc(Cl)cc4)c(C)c3c2=O)C1 (stereo not given) | -6.5% | -15.8% | 2.8%[46.1 µM] | -2.3%[46.1 µM] | 17.8µM*
CCc1nc(N)nc(N)c1-c1ccc(NCCN)c([N+](=O)[O-])c1 | ? | 4.47µM* | nt | nt | -15.0%
CCN(CC)S(=O)(=O)c1ccc2[nH]cc(C(=O)NCCC3=CCCCC3)c(=O)c2c1 | nt | ? | 11.2µM* | 1.26µM* | 14.1µM*
Cc1noc(C)c1C(=O)N(C)C[C@@H]1OCc2ccccc2-c2c(n(C)c3ccccc23)C(=O)N([C@H](C)CO)C[C@H]1C | -9.5% | -15.2% | nt | nt | -0.4%
COc1cccc(/C=N/NC(=O)c2ccoc2C)c1O | 4.47µM* | ? | nt | nt | -29.2%
COC(=O)c1ccccc1NC(=O)c1cnn2c1NC(=C1CC1)C=C2C(F)F | -1.1% | -16.6% | nt | nt | nt
COc1ccc(-c2cc(-c3cccs3)c(C#N)c(SCC(=O)NCc3ccco3)n2)cc1 | nt | nt | 0.461µM* | ? | 17.9%
Cc1ccc(C(=O)N2N=C(c3ccc(Br)cc3)CC2c2ccccc2O)cc1 (stereo not given) | -25.6% | ? | -29.5% | 12.6µM* | 23.2%
NS(=O)(=O)c1ccc(CCNC(c2ccccc2)c2ccccc2)cc1 | -7.2% | 1.5% | ? | -20.2% | ?
Cc1cccc(N=C2Sc3nc4c(C)c(C)ccc4cc3CN2CCN2CCOCC2)c1 | -11.1% | ? | 16.4µM* | 23.1µM* | -29.3%

Compound activity: PubChem, National Center for Advancing Translational Sciences (NCATS)
